Pf growth 96h: P. falciparum growth inhibition at 96 hours. AID 504834. actives 6.9% (n = 320,000). P. falciparum luciferase reporter growth, 96 h. Potency, µM (series often up to 28.7 µM), actives largely listed as inhibitors; active = well fitted inhibition curve with a large enough effect; inconclusive = small, poorly fitted or top-dose-only effect, or another doubt; inactive = no such curve, though single readings can be large or run the other way
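Compounds incubated with erythrocytes infected by luciferase-expressing P. falciparum (2% hematocrit, 0.05% parasitemia final) for 96 hours, 37 C in 5% CO2. Growth inhibition scored as decreased luciferase luminescence.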
SARS PLP yeast: inhibitors of SARS-CoV papain-like protease in yeast. Potency, µM (highest dose often 32.9 µM), most hits filed as activators. actives 0.19% (n = 330,000). S. cerevisiae expressing SARS-CoV PLpro, growth rescue; note: nearly all actives have a fitted effect of over 55% in size
Shiga inhibitor: Shiga toxin inhibition; Vero cells, Shiga toxin protein synthesis inhibition reporter; inhibition, % at 38.7 µM; actives 9.2% (n = 290,000); in the data active = inhibition mostly above about 28%, no sharp cut-off; inactive = mostly below about 43%
NS1 function inh: influenza NS1 inhibition; actives 0.4% (n = 270,000); Potency, µM (doses to about 46.1 µM); note: actives are rising curves; nearly all actives have a fitted effect of over 50% in size
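In this qHTS, NS1 from influenza A is expressed in budding yeast, where it slows growth. Cells are switched from glucose to 2% galactose medium (pH 6.0, -URA), treated with compound, and growth recovery is read at OD600.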
Pf growth 48h: inhibits P. falciparum growth in the first generation, 48 h; P. falciparum luciferase growth in erythrocytes, 48 h; Potency, µM (top dose mostly 28.7 µM), most hits filed as inhibitors; actives 5.9% (n = 310,000); AID 504832; active = well fitted inhibition curve with a large enough effect; inconclusive = small, poorly fitted or top-dose-only effect, or another doubt; inactive = no such curve, though single readings can be large or run the other way
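First compound was added to culture medium, then infected red cells at 0.1% parasitemia and 2% hematocrit (final). After incubation at 37 C under 5% CO2, luciferase detection reagent was dispensed and light output recorded.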
CHX counter: counter-screen hit for Shiga toxin inhibitors, cycloheximide. max response, %. actives 12% (n = 300,000). cell reporter, cycloheximide protein synthesis inhibition counterscreen; in the data active = max response mostly above about 13%, no sharp cut-off; inactive = mostly below about 14%; note: read at 38.3 µM for the half of the compounds with a filed dose
A number is an active result; n = inactive; u = inconclusive; x = no result given; + = active, no number; [ ] = dose if it differs, or a comment. This is a sample that favours compounds with a hit; in the whole collection about 21% have one here. Unless noted, calls come from the whole dose curve.

SMILES | Pf growth 96h | SARS PLP yeast | Shiga inhibitor | NS1 function inh | Pf growth 48h | CHX counter
COc1ccc(C2CC(c3ccccc3)=NN2C(=O)COC(=O)/C=C/c2ccc(O)c(OC)c2)cc1 (stereo not given) | u | n | n | n | 14.7µM | n
CC(C)(C)OC(=O)C[C@H]1C/C=C\C[C@H](CC(=O)N[C@@H](CO)Cc2ccccc2)C(=O)N[C@H](C(C)(C)C)COC1=O | x | n | x | x | x | x
O=C(O)Cn1cc(/C=c2/sc3nc4ccccc4n3c2=O)c2ccccc21 | n | n | 115 | x | n | 37
Cc1ccc(OCC(=O)Nc2ccc(NC(=O)c3ccco3)cc2)c(C)c1 | u | n | n | n | u | n
COc1cccc(C(=O)N2CCN(Cc3nc(CC4CC4)no3)CC2)c1 | n | n | n | n | n | n
COc1ccc([N+](=O)[O-])cc1NC(=O)Cn1ccc(C(F)(F)F)n1 | n | n | n | x | n | n
COc1ccccc1CCc1nnc(CCC(=O)NCCOc2cccnc2)o1 | n | n | n | n | n | n
CCCS(=O)(=O)N1CCC(C(=O)NCCCOC(C)C)CC1 | 9.3µM | n | n | n | n | n
O=C(CN(Cc1ccco1)C(=O)CNS(=O)(=O)c1ccc(F)cc1)NCc1ccccc1 | n | n | n | n | n | n
COc1cccc(N=Cc2c(O)c3ccccc3oc2=O)c1 | u | n | n | n | n | 21
CCC(Sc1nc(N)c(NC(=O)c2ccc(OC)cc2)c(=O)[nH]1)C(=O)O (stereo not given) | n | n | n | x | n | n
Cc1ccc2nc(-c3ccncc3)cc(C(=O)NCc3ccccc3F)c2c1 | 15µM | n | n | n | u | n
Cc1c(C(=O)N/N=C/c2ccncc2)no[n+]1[O-] | n | n | n | n | n | 21
CC(C)Cn1c(N)c(C(=O)COC(=O)c2ccccc2C(=O)c2ccccc2)c(=O)n(C)c1=O | x | n | x | x | x | x
C[C@@H]1CC[C@H]2[C@H](C)C3[C@H](C[C@H]4[C@@H]5CC=C6C[C@@H](O)CC[C@@]6(C)[C@@H]5C[C@@H](O)[C@]34C)N2C1 (stereo not given in full) | x | x | x | n | x | x
CCn1c(SCC(=O)N2CCC(C)CC2)nc2c(c1=O)SC(C)C2 (stereo not given) | 6.6µM | n | n | n | u | n
CSc1nc2c(c(=O)n1-c1ccc(C)cc1)SCC2 | n | n | n | n | 9.3µM | 8.6
CN(C)C=Nc1c(I)cc(I)c(CCC(=O)O)c1I | n | x | x | x | n | x
Cn1cnnc1SCC(=O)NNC(=O)COc1ccc(Cl)cc1 | n | n | n | x | n | n
CCOc1ccccc1NC(=O)COC(=O)c1cccc(-c2ccc(OC(C)=O)cc2)c1 | 9.3µM | n | n | n | 9.3µM | n
COc1ccc(CN2CCn3ncc(C(=O)Nc4cccc(C)c4)c3C2=O)cc1 | n | n | n | n | n | 16
Cc1cccc(C(=O)NNC(=O)c2ccc(S(=O)(=O)N3CCOCC3)cc2)c1 | u | n | n | n | n | n
CCC1Oc2ccc(C)cc2N(CC(=O)NCCc2ccc(OC)c(OC)c2)C1=O (stereo not given) | x | x | x | n | x | x
O=C(CCc1ccccc1)NC(=S)Nc1ccccc1[N+](=O)[O-] | u | n | n | n | n | n
CC1=C(C(=O)NC2CCCc3c2cnn3-c2cc(F)cc(F)c2)OCCO1 (stereo not given) | n | n | n | n | n | n
SMILES | Pf growth 96h | SARS PLP yeast | Shiga inhibitor | NS1 function inh | Pf growth 48h | CHX counter
O=C(NCCCN1CCCC1=O)C1CCN(S(=O)(=O)c2ccc(Cl)cc2)CC1 | u | n[6.58 µM] | x | x | n | x
CCCOC1CCCN(C(=O)c2ccc(OC3CCN(Cc4ccccn4)CC3)cc2)C1 (stereo not given) | n | n | n | n | u | n
O=C(C[C@H]1C/C=C\CC[C@@H](Cc2ccc(F)cc2)C(=O)OC[C@H]2CCCN2C1=O)N[C@@H](CO)Cc1ccccc1 | x | n | x | x | x | x
CCCc1ccc(OCc2ccc(C(=O)N3CCSCC3)o2)cc1 | n | n | 155.8 | n | n | 85.8
CCOC(=O)CSc1nc(-c2ccncc2)ccc1C#N | n[5.75 µM] | n | 87 | n | n | 37
COc1ccc(OC)c(CN2CCCC(CO)C2)c1 (stereo not given) | n | n | n | n | x | n
Fc1ccc(CNC(=S)Nc2ccc(Cl)cc2Cl)cc1 | n | n | n | n | u | n
CC(c1ccccc1)n1c(Cn2ncc3ccccc3c2=O)n[nH]c1=S (stereo not given) | n | n | n | x | n | n
O=C(Nc1cccc(Cl)c1)c1cc(-c2ccco2)on1 | n | n | 56 | n | n | 31
O=C(Cc1ccc(-c2ccccc2)cc1)Nc1ccccn1 | n | n | 88.2 | n | n | 39.8
Cc1ccc(S(=O)(=O)N2CCCCC2)cc1NC(=O)c1cncc(Br)c1 | u | n | x | x | u | x
Cc1ccc2nc(-c3sc4nc(C)cc(C)c4c3N)[nH]c2c1 | n | n | 42.6 | n | n | 25.5
COc1ccc(/C=C/C2=NN(Cc3ccccc3)C(=O)CC2)cc1 | n | n | n | x | n | n
O=C(NCc1ccco1)C(=O)NCC(c1ccco1)N1CCOCC1 (stereo not given) | n | n | n | x | n | n
O=C1NC(=Nc2ccccc2)S/C1=C\c1cccnc1 | n | n | n | n | n | n
Cc1ccc(OCCNC(=O)c2cccc(S(=O)(=O)N3CCN(C)CC3)c2)cc1 | u | n | x | x | u | x
CN(Cc1ccccc1)Cc1nc2c([nH]1)c(=O)n(C)c(=O)n2C | 10µM | n | n | n | u | n
COc1ccc(C(=O)NCCNc2ccc([N+](=O)[O-])cc2)cc1OC | 5.22µM | n | n | n | n | n
CC1CCCC(n2c(=S)[nH]c3ccccc3c2=O)C1C (stereo not given) | u | n | n | u | u | n
O=C(NN=C1C2CC3CC(C2)CC1C3)c1cc(Cl)ccc1O | n | n | n | n | n | n
CC(C)c1ccc(NC(=O)C(c2ccccc2)N2CC(=O)Nc3ccccc32)cc1 (stereo not given) | u | n | + | n | n | 33
COc1ccc(OC)c(NC(=O)c2ccccc2N(Cc2ccccc2)S(C)(=O)=O)c1 | n | n | n | n | u | n
O=C(NCCCCc1ccccc1)c1ccccc1 | u | n | n | x | n | 15.5
O=C(NCc1ccco1)C1CCCN(c2nnc(-n3cccc3)s2)C1 (stereo not given) | n | n | n | n | n | n
CCN(CC)C(=O)CSc1nnc(-c2cc3ccccc3cc2O)n1CC | n | n | n | n | 8.28µM | n
SMILES | Pf growth 96h | SARS PLP yeast | Shiga inhibitor | NS1 function inh | Pf growth 48h | CHX counter
Cc1cccc(C)c1NC(=O)C(NS(=O)(=O)c1cccs1)c1ccccc1 (stereo not given) | u | n | n | n | n | n
CNc1nc2ccccc2n1CC(=O)c1ccccc1 | n | n | n | n | n | 21.7
CSc1ncccc1C(=O)OCC(=O)NC(=O)NCCC(C)C | n | n | n | n | n | n
O=C(C[N+]12CN3CN(CN(C3)C1)C2)c1ccc(-c2ccccc2)cc1 | x | x | x | n | x | x
CCC(C)NC(=O)c1cccc(OCc2c(C)noc2C)c1 (stereo not given) | n | n | n | n | n | n
Cc1csc(NC(=O)C(F)(F)F)n1 | n | n | n | n | n | n
CCOc1ccc(CCNC(=O)COC(=O)c2ccc(Br)o2)cc1OCC | u | n | x | x | n | x
CC(C)(O)C#Cc1ccc(C(=O)N2CCN(c3ccc(F)cc3)CC2)cc1 | u | n | n | x | n | n
CC1=CC(=O)c2ccccc2C1=O | 15µM | n | n | n | u | n
C/C(=N\NC(=O)c1ccco1)c1cccc2ccccc12 | n | n | n | n | 9.28µM | n
O=C(Nc1ccccc1Cl)c1ccccc1Cl | n | n | n | n | n | n
Cc1cc(C(=O)NCc2ccc3c(c2)OCO3)ccc1[N+](=O)[O-] | n | n | n | n | n | 25

Source: PubChem BioAssay
